In the library only some 4.7% were active in any assay of this set; here they are far more common.
D1 antagonist: blocks dopamine activation of the human D1 receptor | hit rate 3.2% among 360,000 | HEK293 TREx D1 cells, calcium flux, dopamine EC80; active compounds read low | activity change, negative = inhibition, % at 10 µM; in the data active = activity change below about -30%
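Allosteric or orthosteric antagonism assessed as attenuation of the calcium response to EC80 dopamine, added 180 s after compound, in induced HEK293 Trex D1 cells loaded with no-wash calcium dye.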
D1 PAM: enhances dopamine response at the human D1 receptor; hit rate 0.036% among 360,000; AID 504651; HEK293 TREx D1 cells, calcium flux, dopamine EC20 potentiation; potentiation, % at 10 µM; in the data active = potentiation above about 30%
TRHR enhancer: allosterically enhances the human TRH receptor; hit rate 0.66% among 360,000; enhancement, % at 2 µM; TRHR cells, fluo-8 calcium fluorescence, EC20 TRH enhancement; in the data active = enhancement above about 30%
Target sequence (P34981 whole entry, looked up): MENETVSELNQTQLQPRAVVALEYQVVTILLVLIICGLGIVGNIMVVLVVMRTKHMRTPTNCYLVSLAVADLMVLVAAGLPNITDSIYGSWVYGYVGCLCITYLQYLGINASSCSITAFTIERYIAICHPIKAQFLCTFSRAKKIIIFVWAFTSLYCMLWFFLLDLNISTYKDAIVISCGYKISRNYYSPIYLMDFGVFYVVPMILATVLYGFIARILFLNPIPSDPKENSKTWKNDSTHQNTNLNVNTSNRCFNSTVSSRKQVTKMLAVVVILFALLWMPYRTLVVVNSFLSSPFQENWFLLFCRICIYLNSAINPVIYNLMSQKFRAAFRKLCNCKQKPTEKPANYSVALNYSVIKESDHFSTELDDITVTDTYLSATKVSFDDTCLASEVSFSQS
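TRHR-expressing cells loaded with fluo-8 calcium dye were read kinetically (ex 480/em 530) during compound addition, then stimulated with an EC20 of TRH (10 nM final). Enhancement of the Gq-mediated intracellular calcium response was scored.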
D1 agonist: human D1 receptor agonism. P21728. activation, % at 2 µM. AID 504660. HEK293 T-REx D1 cells, calcium flux, agonist mode. hit rate 1% among 360,000
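Inducible HEK293 T-REx D1 cells, force-coupled to calcium signalling, were plated at 4000 cells/well with tetracycline and held overnight at 30 C. After no-wash calcium dye loading, compound-evoked calcium rise over 180 s flagged agonists.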
TRHR ag: activates the human TRH receptor; P34981; TRHR cells, calcium flux fluo-8, FDSS agonist mode; activation, % at 2 µM; hit rate 0.18% among 360,000
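In this calcium-flux screen, cells bearing human TRHR are dye-loaded with fluo-8, baselined for 10 cycles, then exposed to library compounds; positive kinetic calcium responses during the agonist phase mark hits, with TRH as control.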
Each line names hits and unclear results; the compound was inactive in the other large screens. Cut-off read from the data, not from the text of the source, unless noted: active = activation above about 30%; inactive = the rest.

CC(NCC(O)COCCC12CC3CC(CC(C3)C1)C2)c1ccccc1 (stereo not given)	D1 agonist 169
COc1ccc(NC(=O)c2sc3nc(C)c(C(=O)Nc4ccc(C)cc4C)c(-c4ccc(Cl)cc4)c3c2N)cc1	none
CNc1nc(Nc2ccc(C(C)=O)cc2)nc(OC(C(F)(F)F)C(F)(F)F)n1	D1 antagonist -31
CC(C)CC(C(=O)NC(=O)NCc1ccccc1)N1C(=O)c2ccccc2C1=O (stereo not given)	D1 antagonist -79
O=S(=O)(c1ccc2c(c1)OCCO2)N1CCC(n2nnc3cc(F)ccc32)CC1	none
O=C(c1ccco1)N1CCN(S(=O)(=O)c2ccccc2)CC1	none
COC(=O)c1nnn(CC(=O)Nc2ccc(Br)c(C)c2)c1N	none
CC1CCN(CCOCCOc2ccc(Br)cc2Cl)CC1	D1 antagonist -33
COc1ccc(CC(=O)N(Cc2nc(-c3ccc(C)cc3)no2)C(C)C)cc1	none
Cc1ccc(Nc2sc(C(=O)c3ccc(F)cc3)c(N)c2S(=O)(=O)c2ccc(C)cc2)cc1	D1 antagonist -30, D1 agonist 79
O=[N+]([O-])c1ccc(N2CCN(C(=S)Nc3ccc(F)cc3)CC2)cc1	D1 antagonist -34
COc1ccc(C2C(C(=O)c3cccs3)=C(O)C(=O)N2c2nnc(C)s2)cc1OC (stereo not given)	D1 agonist 77.0, TRHR ag 192.6
O=C(Cn1c(=O)c(CNc2ccccc2)cc2cc3c(cc21)OCCO3)Nc1ccccc1Cl	none
O=C(/C=C/c1cn(CC(O)CN2CCCCC2)c2ccccc12)c1ccccc1 (stereo not given)	D1 antagonist -50, D1 agonist 31
CCCC12CN3CC(C)(CN(C1)C3c1cn(C)c3ccccc13)C2=O (stereo not given)	none
CC(C)(C)NC(=O)CCc1nnc(Cc2c[nH]c3ccccc23)o1	D1 antagonist -51
COC(=O)c1ccccc1NC(=O)Cn1cnc([N+](=O)[O-])c1	D1 antagonist -89.4
COCc1cc(C)nc(SCc2ccc(Cl)cc2)c1C#N	D1 antagonist -32.0, D1 agonist 36.2
CCn1c(SCC(=O)Nc2sc(C)c(C)c2C#N)nnc1C(C)C	TRHR enhancer 31
Cc1ccc2nc(NC(=O)CSc3nccn3Cc3ccccc3)sc2c1	none
CC(C)CN(C(=O)COC(=O)c1ccccc1SCC(=O)NC1CCCCCC1)C1CCS(=O)(=O)C1 (stereo not given)	D1 antagonist -42
Cc1sc2ncnc(NCC(c3ccco3)N(C)C)c2c1C (stereo not given)	D1 antagonist -35
O=C1c2ccccc2S(=O)(=O)c2cc(C(=O)N(c3ccccn3)c3ccccn3)ccc21	TRHR enhancer 39.6, D1 agonist 300.3, TRHR ag 69.9
CCCc1cc(=O)[nH]c2nnc(SCC)n12	none (no result: D1 antagonist)
Cc1ccc(CSCCNC(=O)c2ccc(N(C)S(=O)(=O)c3ccccc3)cc2)cc1	none
Cc1ccc2c(CC(=O)N(Cc3ccc(Cl)cc3)Cc3ccco3)coc2c1	D1 agonist 32.9
CCc1ccc(NC(=O)COCc2cc(-c3ccc(F)cc3)on2)cc1	none
Cc1ccn2c(=O)cc(COc3cccc(NC(=O)Nc4cccc(Cl)c4C)c3)nc2c1	none
Cc1cc(C=C(C#N)C#N)c(C)n1-c1ccccc1	none
Cc1cc(S(=O)(=O)Nc2ccc(-c3ccc(N4CCCCC4)nn3)cc2)c(C)cc1Cl	none
O=C(CCCOc1ccccc1)N1CCc2ccccc2C1	none
Cn1c(CN2CCN(C(=O)c3ccccc3)CC2)nc2cc([N+](=O)[O-])ccc21	none
O=C(Nc1c(Cl)cccc1Cl)c1cc(-c2cccc(O)c2)on1	D1 antagonist -50, D1 agonist 47
Cc1ccc2c(=O)cc(C(=O)Nc3c(C)n(C)n(-c4ccccc4)c3=O)oc2c1	none
Cc1noc(C)c1S(=O)(=O)N1CCCC(C(=O)Nc2ccc(C(C)C)cc2)C1 (stereo not given)	none
O=C(NC1=NCCS1)c1cc(Cl)ccc1Cl	TRHR enhancer 38.9
O=C(COc1ccc(C(=O)NCc2cccnc2)cc1)Nc1cccc(C(F)(F)F)c1	none
Cc1ccccc1OCC(=O)N/N=C1\SCC(=O)N1Cc1ccccc1	D1 antagonist -43
CCN1CCCC1CNC(=O)Cn1nc(C)n2c(cc3cc(F)ccc32)c1=O (stereo not given)	TRHR enhancer 35
Cc1ccc(/C=C/C(=O)Nc2ccc([N+](=O)[O-])cc2)o1	D1 antagonist -46
Cc1cnc(C(=O)OCC(=O)Nc2ccc(Oc3ccccc3)cc2)cn1	D1 antagonist -41
COC(=O)CNC(=O)CSc1nc2c(sc(=S)n2-c2ccccc2)c(=O)[nH]1	D1 antagonist -37
O=C(Cn1c(-c2cccs2)cc2cc(Cl)ccc21)N1CCN(c2ccccc2)CC1	none
N#CC1(NC(=O)CN2C(=O)NC3(CCCCCC3)C2=O)CCCCC1	none
CCN1C(=O)C(Cc2nc3ccccc3c(=O)n2-c2ccccc2)c2ccccc21 (stereo not given)	D1 antagonist -53.9
C=CCC(=O)OCC(=O)Nc1ccc(Oc2ccccc2)cc1	D1 antagonist -35
CCCCOc1ccc(S(=O)(=O)N2CCN(c3ccccc3OCC)CC2)cc1	TRHR enhancer 32.2
CC(=O)Nc1cccc(C(=O)OCC(=O)NC(=O)c2ccccc2)c1	none
CCOc1ccc(NC(=O)Cn2nc(Cc3ccncc3)c3ccccc3c2=O)cc1	TRHR enhancer 38
O=C1NC2(CCCCC2)C(=O)N1CCS(=O)(=O)Oc1ccccc1	TRHR enhancer 38
CC(C)C1(CCNC(=O)c2cccs2)CCOC(C)(C)C1 (stereo not given)	none
COc1ccc(CCNC(=O)c2cc(-c3cc(Cl)ccc3O)n[nH]2)cc1OC	D1 antagonist -32
CCOC(=O)c1ccccc1NC1c2ccccc2C(=O)N1C1CCN(C(=O)OCC)CC1 (stereo not given)	none
Cc1cc(C)cc(N2CCn3c2nc2c3c(=O)n(Cc3c(F)cccc3Cl)c(=O)n2C)c1	D1 antagonist -30.7
Cc1cc2c(c(=O)n1Cc1cccnc1)C(c1ccccc1)C(C#N)=C(N)O2 (stereo not given)	none
O=C(NCC(c1ccc2c(c1)OCO2)N1CCOCC1)c1cccc(Cl)c1 (stereo not given)	none
COc1ccc(C)cc1NC(=O)c1cc(S(=O)(=O)NC2CCCCCC2)ccc1F	none
O=C(CN1C(=O)c2cccnc2Oc2ccc(Cl)cc21)Nc1cccc(C(F)(F)F)c1	none
CCOc1ccc(C2OC(=O)Cc3cc(OC)c(OC)cc32)cc1 (stereo not given)	D1 antagonist -31
O=C(O)c1ccc(COc2ccccc2/C=C2\NC(=O)N(Cc3ccc(F)cc3)C2=O)cc1	D1 antagonist -33
COc1ccc(Cl)cc1NC(=O)COC(=O)CCCN1C(=O)c2ccccc2C1=O	D1 antagonist -33
C=CCOc1ccc(/C=N/N2C(=O)C(CC(=O)Nc3ccc(F)cc3F)SC2=NC)cc1 (stereo not given)	D1 antagonist -49.3
O=C1CCC/C(=N/NC(=O)c2sc3ccccc3c2Cl)C1	D1 agonist 80.6, TRHR ag 38.7
S=C(NCC1CCCO1)N1CCN(c2cccc(Cl)c2)CC1 (stereo not given)	none
COc1cccc(-c2csc(N3CCN(C(=S)Nc4ccccc4OC)CC3)n2)c1	D1 antagonist -35
COc1ccc(-n2c(=O)c3c(c4cc(OC)ccc4n3C)n(CC(=O)N3CCCC3)c2=O)cc1	none

Source: PubChem BioAssay (National Center for Advancing Translational Sciences (NCATS))
